Screens as filed in PubChem BioAssay.
ALDH1A1 block: blocks purified human ALDH1A1 activity; P00352; Purified ALDH1A1, NADH fluorescence, propionaldehyde substrate; Potency, µM (highest dose often 75.3 µM), for the others: at the top dose activity, negative = inhibition, hits mostly inhibitors; 7.3% of 220,000 active; active means well fitted inhibition curve with a large enough effect, not every such curve was filed as active; inconclusive means small, poorly fitted or top-dose-only effect, or another doubt; inactive means no such curve, though single readings can be large or run the other way;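 further: potency means the concentration at half of the fitted maximal effect; plate controls were no enzyme wells and a reference inhibitor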
Target sequence (P00352 whole entry, looked up): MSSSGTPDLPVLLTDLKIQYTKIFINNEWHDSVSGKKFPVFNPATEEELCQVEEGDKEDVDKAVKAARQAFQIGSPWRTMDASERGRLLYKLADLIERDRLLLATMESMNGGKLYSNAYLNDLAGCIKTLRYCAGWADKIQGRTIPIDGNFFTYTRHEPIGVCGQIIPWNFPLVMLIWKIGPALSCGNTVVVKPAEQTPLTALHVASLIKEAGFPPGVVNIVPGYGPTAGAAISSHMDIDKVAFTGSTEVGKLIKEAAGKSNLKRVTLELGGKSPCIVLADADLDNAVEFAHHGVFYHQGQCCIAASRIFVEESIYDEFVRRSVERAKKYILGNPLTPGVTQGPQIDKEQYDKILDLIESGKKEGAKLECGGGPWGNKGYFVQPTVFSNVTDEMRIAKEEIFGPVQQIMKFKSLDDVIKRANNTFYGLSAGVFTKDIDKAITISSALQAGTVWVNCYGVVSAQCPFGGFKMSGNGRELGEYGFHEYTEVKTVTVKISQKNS
PNC inhibitor: blocks assembly of the perinucleolar compartment. PC3M PTB-GFP, PNC prevalence imaging, 16 h; active compounds read low. activity change (PNC), negative = inhibition, % at 10 µM. 3.1% of 140,000 active. AID 2417;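 active means readout at or below -70, meaning at least 70% loss of cells showing the perinucleolar compartment, a nuclear body marking cancer cells; inconclusive means readout between -30 and a set limit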;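 further: plate controls were DMSO wells for no effect and camptothecin positive control wells for full effect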
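PC3M cells stably expressing PTB-GFP, 750–1000 cells/well, treated 16 h at 37 °C with compound (23 nl of library stock), in duplicate. After paraformaldehyde fixation and Hoechst stain, imaged at 20x; PNC prevalence scored by image analysis.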
HTT cytoprotect: Huntington cell model cytoprotection by ATP luminescence; PC12 HTT-Q103 induced, cytoprotection, ATP luminescence, 40 h; Potency, µM (doses to about 56.4 µM), without a hit: cytoprotection (ATP increase), usual class: activators; 0.14% of 230,000 active; AID 1471; further: potency means the concentration at half of the fitted maximal effect; % of control where 0% means no effect; nearly all actives have a fitted effect of over 45% in size
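Stable PC12 Q103-GFP cells in serum-supplemented, phenol red-free DMEM; induction by tebufenozide at 100 nM final; compound dose series; cell viability quantified luminescently from ATP.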
RGS12 GoLoco inh: blocks human Gai1 binding to RGS12 GoLoco peptide, red readout | Potency, µM (series often up to 61.6 µM), without a hit: at the highest dose activity, negative = inhibition, actives largely listed as inhibitors | Gai1:RGS12 GoLoco peptide FP, rhodamine, 10 min | 0.44% of 230,000 active | AID 880 | P63096; active means well fitted inhibition curve with a large enough effect, not every such curve was filed as active; inactive means no such curve, though single readings can be large or run the other way; further: potency means the concentration at half of the fitted maximal effect; on the % scale 0 is the no-effect control and ±100 the full control effect; nearly all actives have a fitted effect of over 30% in size
HTT aggregate: reduces HttQ103-GFP aggregates in PC12 cells; PC12 HttQ103-GFP aggregates, Acumen cytometry, 40 h; 1.1% of 220,000 active; Potency, µM (series often up to 46.1 µM), without a hit: top-dose activity change, negative = inhibition, usual class: inhibitors; further: potency means the concentration at half of the fitted maximal effect; on the % scale 0 is the no-effect control and ±100 the full control effect; nearly all actives have a fitted effect of over 60% in size
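Compounds (qHTS titration) were added to PC12 cells expressing an ecdysone-driven HTT exon 1 Q103–GFP fusion after induction with 100 nM tebufenozide. Aggregate formation was measured as GFP objects in cell lysates.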
HPGD block: inhibitors of human 15-hydroxyprostaglandin dehydrogenase (HPGD). Potency, µM, for inactives: top-dose activity change, negative = inhibition, most hits filed as inhibitors. AID 894. purified HPGD, NADH fluorescence kinetic, PGE2 substrate. 4.3% of 150,000 active; active means well fitted inhibition curve with a large enough effect, not every such curve was filed as active; inconclusive means small, poorly fitted or top-dose-only effect, or another doubt; inactive means no such curve, though single readings can be large or run the other way; further: potency means the concentration at half of the fitted maximal effect; on the % scale 0 is the no-effect control and ±100 the full control effect
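20 nM HPGD preincubated 15 min at room temperature with compound in 50 mM Tris-HCl pH 8, 0.01% Tween 20. Started with 1 mM NAD+ and 30 uM prostaglandin E2; NADH fluorescence (360/450 nm) read 5 times over 30-s intervals, last minus first.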
* hit, by the source's call; ? = inconclusive; / = not tested or not shown; [ ] = remark or other dose. The list is not random: actives were taken first. Their share in the collection is about 11%. Unless noted, the call rests on the fitted dose curve; in most records, active means well fitted curve in the direction sought with a large enough effect; inconclusive means small, poorly fitted or top-dose-only effect, or another doubt; inactive means no such curve, though single readings can be large; an effect the other way counts as inactive or inconclusive.

SMILES | ALDH1A1 block | PNC inhibitor | HTT cytoprotect | RGS12 GoLoco inh | HTT aggregate | HPGD block
CCCSC1=N/C(=C\c2ccc([N+](=O)[O-])o2)C(=O)S1 | 14µM* | / | -23% | 152% | 25% | /
CCN(CC)S(=O)(=O)c1ccc(OC)c(NC(=O)c2cc(C)on2)c1 | -10% | / | -20% | 8% | 16% | /
O=C(Oc1c(Br)cc([N+](=O)[O-])cc1Br)c1cccnc1 | 1% | ? | 34%[10 µM] | 2% | 35µM* | -8%
O=CN1CCc2scc[n+]2-c2ccccc21 | 14µM* | -14 | 0%[10 µM] | 10% | 29% | -11%
CCC(=O)Oc1c(C(=O)CC)cc2c(C)cc(=O)oc2c1C | -5% | ? | / | -1% | 13µM* | 15%
CC(C)(Cl)C1Cc2cc3ccc(=O)oc3cc2O1 (stereo not drawn) | ? | 31 | -9% | 9% | 5% | ?
O=C(Nc1ccc(F)cc1)C1=CC(=O)N2CCN=C2S1 | 16µM* | / | 24%[10 µM] | -5% | 11% | /
CC(O)CSc1nc2c(c(=O)[nH]c(=O)n2C)n1CC(O)COc1ccccc1 (stereo not drawn) | 24µM* | / | -12% | 6% | 5% | /
COc1ccc2cnn(Cc3ccccc3)c(=O)c2c1OC | 3.5µM* | -27 | -24%[0.074 µM] | / | ? | /
NC(=[SH+])N=N/C=C1/C=CC=CN1.O=S(=O)(O)O.[Fe] | ? | / | / | 1%[14.2 µM] | / | -11%
O=C(Nc1ccccc1)C1=C(c2ccccc2)S(=O)(=O)CCS1(=O)=O | ? | / | -162% | 118% | 5µM* | /
CCC1Oc2ccc(C)cc2N(CC(=O)N(Cc2ccc(C)o2)C2CC(C)(C)NC(C)(C)C2)C1=O (stereo not drawn) | 3% | -19 | 0%[10 µM] | 18% | ? | -9%
CCCCOC(=O)c1ccc(NC(=S)NC(=O)c2c(Cl)cnn2CC)cc1 | 3.5µM* | 47 | -18% | 11% | 28% | -19%
O=C(O)c1ccc(-c2ccc(/C=C3\NC(=O)N(Cc4ccc(Cl)cc4)C3=O)o2)cc1Cl | ? | / | / | 4% | / | /
CCN(CC)c1ccc(CN2CCC(C(=O)NCc3ccc(C)cc3)CC2)cc1 | 14µM* | / | 17%[10 µM] | 20% | -11%[9.22 µM] | /
COCCn1c(=O)c(-c2ccc(Cl)cc2)nc2cnc(N(C)C)nc21 | ? | / | -38% | -2% | / | /
CSc1nnc(NC(=O)C2CCCCC2)s1 | 3% | -24 | 6% | 3% | -2% | -4%
CCN1C(=O)[C@H]2[C@H]3[C@H](O)[C@H](O)C/C(=N/OC[C@@H](C)[C@H](OCc4ccccc4)C(C)C)[C@@H]3CC[C@@H]2C1=O | -1%[13.5 µM] | / | -5%[10 µM] | / | / | /
CC1CCCCN1C(=O)c1cc(-c2ccc(Cl)c(Cl)c2)on1 (stereo not drawn) | ? | -8 | -7% | 3% | ? | 4.5µM*
O=C1[C@@H]2[C@H]3[C@H](O)[C@H](O)C/C(=N/OCc4ccccc4)[C@H]3CC[C@H]2C(=O)N1c1ccc(F)cc1F | 11%[13.5 µM] | / | ? | / | / | /
COC(=O)c1cccc(C23CC4(C2)[C@H](CN(CC2CCCCC2)[C@@H]4c2ccccc2)C3c2ccc(Cl)nc2)c1 (stereo partly drawn) | -9% | / | -30% | 16% | / | -10%
CN(Cc1ccco1)c1ccnc(-c2cccc(C#N)c2)n1 | ? | / | -46% | 5% | / | /
O=C(CSc1ccccn1)Nc1ccc2c(c1)oc1ccccc12 | -1% | 26 | 15%[10 µM] | 12% | -3% | 25µM*
Cc1c(Cl)c(S(N)(=O)=O)cc2c1=NC=NS=2(=O)O | -3%[13.5 µM] | / | 15%[10 µM] | 5%[14.2 µM] | / | -3%
COc1ccc(C(=O)NCC2CCCO2)cc1 (stereo not drawn) | 6% | 22 | / | -10% | -2% | 13µM*
O=[N+]([O-])c1ccc(Sc2cccc[n+]2[O-])c2nonc12 | 2.2µM* | / | -98%[10 µM] | -35% | 1.1µM* | /
COc1cccc(OC)c1C(=O)Nc1nc2ccc([N+](=O)[O-])cc2s1 | ? | / | -29% | 12% | -3% | /
C#CCCCO/N=C1/[C@H]2O[C@@H]2[C@@H](O)[C@H]2[C@H]1CCn1c(=O)n(-c3ccccc3)c(=O)n12 | 13%[13.5 µM] | / | -13%[10 µM] | / | / | /
COc1ccc(-c2nc(C3CCCCC3)no2)cc1OC | 22µM* | -26 | -6% | 3% | 8% | ?
CCOC(=O)c1ccc(N2Cc3ccccc3C2)cc1O | 20µM* | ? | -21% | 17% | -15% | -18%
